In PMC7826789 (International Journal of Molecular Sciences, 2021):

**Q.** With COc1cc(Nc2cnc(C#N)c(O[C@H](C)CN(C)C)n2)ncc1-c1cnn(C)c1 [CCT244747] as the molecule, how does the Kinases covered (RPS6KA3) read?
**A.** RPS6KA3

**Q.** With CCn1c(-c2nonc2N)nc2cncc(C(=O)N3CC[C@H](N)C3)c21.Cl [SB-772077-B] as the molecule, how does the Kinases covered (RPS6KA5) read?
**A.** RPS6KA5

**Q.** And the Kinases covered (RSK1)?
**A.** RSK1

**Q.** How did the Kinases covered (RSK1) turn out when CCCNC(=O)c1ccc(Nc2ncc(C(F)(F)F)c(Nc3ccccc3C(C)=O)n2)c(Br)c1 [BI00801818] was run?
**A.** RSK1

**Q.** What about the Kinases covered (RSK2) of the same molecule?
**A.** RSK2

**Q.** For COc1ccc2[nH]c3c4[nH]c5ccc(OC)cc5c4c4c(c3c2c1)C(=O)NC4=O [GW296115X], which Kinases covered (RSK3) is on record?
**A.** RSK3

**Q.** With CC(C)N1CC(=O)N(C)c2cnc(Nc3cccc(S(=O)(=O)CCN4CCOCC4)c3)nc21 [BI00009348] as the molecule, how does the Kinases covered (RSK4) read?
**A.** RSK4

**Q.** CCn1c(-c2nonc2N)nc2cncc(CNC3CCNCC3)c21 [SB-747651A] was tested. Which Kinases covered (RSK) did it give?
**A.** RSK

**Q.** For CCn1cc(-c2ccnc3[nH]c(-c4cccc(CN(C)C)c4)cc23)c(-c2ccc(NC(=O)N(C)C)cc2)n1 [GSK1070916], which Kinases covered (SIK) is on record?
**A.** SIK

**Q.** How did the Kinases covered (SNARK) turn out when COc1cc2c(cc1OC)C(=C(Nc1ccccc1)c1cccc(CN)c1)C(=O)N2 [BIBF0846CL] was run?
**A.** SNARK
